From PubChem BioAssay come the findings set out here.

The target of experiment [1] is ATP-dependent translocase ABCB1 (Homo sapiens) (UniProt P08183). The experiment can be described thus: P-glycoprotein substrate transport blockade – cell-based (AID 377; in the data active = fluorescence slope change above about 50%). The note with it: MDR1-expressing cells, fluorescent substrate accumulation slope; stronger effect = higher value; concentration not given here.
The nature of experiment [2]: compounds altering viability of human ES cells (AID 493140).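 Note: cells exposed to compounds for four days before counting.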 The note with it: human embryonic stem cell survival screen; stronger effect = higher value.
Experiment [3] in a line: P. berghei load reduction in hepatocytes – cell-based, HepG2, luciferase luminescence, HepG2 viability, primary screen (AID 624349; in the data active = parasite load remaining mostly below about 12%, no sharp cut-off; inactive = mostly above about 10%;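 note: 100% = mean of DMSO negative control wells on the same plate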). The note with it: P. berghei liver stage in HepG2, luciferase luminescence, concentration not given here; parasite load remaining: stronger effect = lower value; viability: measured here: HepG2 viability without parasites.
A short description of experiment [4]: viability loss with induced miR-34 in A549 – imaging, A549 dox-inducible miR-34, nuclei and caspase counts, primary screen (AID 1347080;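 active = compounds whose cell count with miR-34 switched on is under 0.7 times the count with it off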). The note with it: A549 miR-34 inducible, Hoechst nuclei count, 48 h.
Experiment [5] can be described thus: MELAS cybrid and Rieske KO viability enhancers – cell-based, MELAS cybrids, Rieske KO mouse fibroblasts, CellTiter-Glo, primary screen (AID 1508586;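 active = mean z-score across replicates of 1.96 or higher in either the MELAS or the Rieske mutant cell line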;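 note: z relative to plate mean and SD of compound and empty wells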). The note with it: low glucose. On the technique in general: ATP-based viability assays read luminescence as a measure of living cells.
Experiment [6] in a line: compounds altering circadian rhythm period length – cell-based, LOPAC library, luminescence reporter (AID 2774).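 Note: values are relative to mean of DMSO wells on each plate.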 The note with it: circadian reporter cells, at 7 µM, actives lie on both sides.
For experiment [7], the system named is Hepatitis C virus NS3 helicase. Description: blockers of NS3h binding to ssDNA – biochemical, fluorescence polarization, LOPAC1280 library, primary screen (AID 687035; in the data active = inhibition above about 37%). The following applies: Purified HCV NS3 helicase, Cy5-dT15 ssDNA binding fluorescence polarization; stronger effect = higher value; concentration not given here. A general note: Fluorescence polarisation rises when a labelled molecule tumbles more slowly, as on binding a larger partner.

The nature of experiment [8]: compounds altering Cy5-DNA-NS3h complex signal – biochemical, LOPAC1280, artefact control for HCV NS3 helicase inhibitor project (AID 687037). The note with it: Cy5-DNA-NS3h complex fluorescence interference counterscreen. Background: The purpose of a counterscreen is to sort out artefacts and off-target activity.
Experiment [9] can be described thus: blockers of cellular phospholipid synthesis – cell-based, LOPAC library, screen 4, primary screen (AID 1347384). The note with it: animal cells, phospholipid biosynthesis inhibition screen; at 10 µM.
A short description of experiment [10]: galactose survival enhancers in mitochondrial complex I cybrids – cell-based, galactose medium, ATP luminescence, primary screen (AID 1645843;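 active = z-score of at least 1.8 in each of two replicates, scored against plate mean and spread of sample wells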;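 note: positive z means more ATP and so rescue of galactose-driven cybrid death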). The note with it: complex I mutant cybrid cells, 72 h, stronger effect = higher value.
Where [11] appears, read: stronger effect = lower value, cell number ratio, induced over uninduced.
[12] abbreviates: measured here: relative caspase fold change +Dox/-Dox.
[13] abbreviates: measured here: total cells with miR-34 induction, stronger effect = lower value.
Setting [14] is: measured here: total cells without miR-34 induction.
The mark [15] stands for this setting: MELAS cybrid survival, CellTiter-Glo 48 h, stronger effect = higher value.
Where [16] appears, read: Rieske KO mouse fibroblast survival, CellTiter-Glo 72 h.

Several values for one entry are separate records, joined by “and”; a condition that tells them apart may be missing. Identical values can stand only once. Results filed as inconclusive are left out. Activity calls are given as the source filed them. Unless noted, the rule behind the calls is not given here.

ATP-dependent translocase ABCB1 (Homo sapiens), sequence (P08183 whole entry, looked up): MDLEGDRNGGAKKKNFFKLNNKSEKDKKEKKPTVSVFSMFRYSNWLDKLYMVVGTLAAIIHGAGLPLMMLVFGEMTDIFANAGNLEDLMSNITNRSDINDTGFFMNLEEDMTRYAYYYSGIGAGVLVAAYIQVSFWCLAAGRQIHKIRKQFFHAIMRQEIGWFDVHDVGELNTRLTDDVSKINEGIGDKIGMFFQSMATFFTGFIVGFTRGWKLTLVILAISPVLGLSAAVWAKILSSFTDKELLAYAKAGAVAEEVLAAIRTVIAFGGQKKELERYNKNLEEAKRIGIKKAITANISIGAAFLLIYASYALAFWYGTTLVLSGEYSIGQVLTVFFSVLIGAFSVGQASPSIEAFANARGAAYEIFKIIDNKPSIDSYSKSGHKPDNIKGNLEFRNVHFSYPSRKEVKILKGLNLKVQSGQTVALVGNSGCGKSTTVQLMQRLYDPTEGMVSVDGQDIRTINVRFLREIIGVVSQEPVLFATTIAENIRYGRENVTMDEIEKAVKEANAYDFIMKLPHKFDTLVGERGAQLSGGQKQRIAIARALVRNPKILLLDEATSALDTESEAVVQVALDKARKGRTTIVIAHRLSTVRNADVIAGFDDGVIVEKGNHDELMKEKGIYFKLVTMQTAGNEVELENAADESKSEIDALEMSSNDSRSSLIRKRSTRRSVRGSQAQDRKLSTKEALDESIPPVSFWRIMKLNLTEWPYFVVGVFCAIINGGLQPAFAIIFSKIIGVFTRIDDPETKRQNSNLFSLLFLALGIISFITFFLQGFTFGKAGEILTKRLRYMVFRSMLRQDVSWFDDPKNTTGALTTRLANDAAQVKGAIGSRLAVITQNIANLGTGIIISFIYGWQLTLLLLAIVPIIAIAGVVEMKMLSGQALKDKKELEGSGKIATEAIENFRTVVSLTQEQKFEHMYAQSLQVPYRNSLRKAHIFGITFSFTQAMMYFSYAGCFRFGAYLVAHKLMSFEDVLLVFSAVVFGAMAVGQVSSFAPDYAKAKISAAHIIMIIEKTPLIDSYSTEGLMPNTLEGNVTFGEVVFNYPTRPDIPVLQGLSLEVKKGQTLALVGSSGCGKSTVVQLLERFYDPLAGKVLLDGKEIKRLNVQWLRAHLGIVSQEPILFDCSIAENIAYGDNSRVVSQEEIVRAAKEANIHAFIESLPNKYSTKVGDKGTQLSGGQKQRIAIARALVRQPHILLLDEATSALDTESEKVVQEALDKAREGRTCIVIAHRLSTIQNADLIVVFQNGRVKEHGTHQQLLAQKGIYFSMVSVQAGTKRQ

What is called viability is a read-out of living cells in per cent, often relative to untreated cells. For the compound `C[C@@H]1NC(=O)NC1=O`, the fluorescence slope change in experiment [1] is 57.7% (active). In addition, in experiment [2], the survival is 3.92 (inactive). In addition, the parasite load remaining in experiment [3] was 81.4% (inactive) and 66.6% (inactive). Moreover, in experiment [3], the viability was 97.9% and 95.3%. Further, the fold change in experiment [4] (setting [11]) is 0.891 (inactive) and 0.879 (inactive); in experiment [4] (setting [12]), 1.07 and 1.01. Also, the cell count is 8770 and 8800 in experiment [4] (setting [13]); 9840 and 10000 in experiment [4] (setting [14]). Also, the z-score in [5] (setting [15]) was 0.462 (inactive); in experiment [5] (setting [16]) it was -0.44.

A word on the inhibition: it is the drop in the measured response relative to a control, in per cent. Regarding `CCCCCCCCCCCCCCCCCCOC[C@H](COP(=O)([O-])OCC[N+](C)(C)C)OC`, the period change in experiment [6] is -0.025 h (inactive). In addition, the survival in experiment [2] was 97.7 (inactive). The inhibition in experiment [7] was 0% (inactive). For the same compound, the fluorescence ratio (interference) in experiment [8] is 1 (inactive). In addition, the fold change is 0.77 (inactive) and 1.03 (inactive) and 1.02 (inactive) in experiment [4] (setting [11]); 1.7 and 0.981 and 0.958 in [4] (setting [12]). For the same compound, the cell count in [4] (setting [13]) was 1920 and 5950 and 5710; in experiment [4] (setting [14]), 2500 and 5760 and 5620. In addition, the result in experiment [9] was inactive. Besides, the z-score in experiment [10] was -0.975 (inactive).

`CCCC1CC(C(=O)NC(C(C)Cl)C2OC(SC)C(O)C(O)C2O)N(C)C1` (configuration not stated): the fold change was 0.887 (inactive) and 0.926 (inactive) and 0.928 (inactive) in experiment [4] (setting [11]); 0.463 and 0.824 and 1.2 in experiment [4] (setting [12]). In addition, the cell count in experiment [4] (setting [13]) was 8440 and 7670 and 9370; in [4] (setting [14]), 9520 and 8280 and 10100. Besides, the z-score in experiment [5] (setting [15]) is 0.443 (inactive) and -0.35 (inactive) and -0.364 (inactive); in [5] (setting [16]) it was -0.229 and -0.0713 and 0.118; in experiment [10], -0.495 (inactive).

As for `CC(N)C1CCC(C(=O)Nc2ccncc2)CC1` (configuration not stated), the period change in [6] is 0 h (inactive). Besides, the inhibition in [7] is -1% (inactive). Moreover, the fluorescence ratio (interference) in [8] is 1 (inactive). The fold change is 0.953 (inactive) and 0.841 (inactive) in experiment [4] (setting [11]); 1.2 and 0.911 in experiment [4] (setting [12]). The cell count in [4] (setting [13]) is 10100 and 7170; in experiment [4] (setting [14]), 10600 and 8530. Moreover, the compound was called inactive in [9]. The z-score is -0.271 (inactive) in experiment [5] (setting [15]), 0.184 in [5] (setting [16]) and -0.475 (inactive) in [10].

For `CC(C)(C)c1onc(OCP(=O)(O)O)c1CC(N)C(=O)O` (configuration not stated), the period change in experiment [6] is -0.03 h (inactive). In addition, in experiment [7], the inhibition is -3% (inactive). Moreover, in experiment [8], the fluorescence ratio (interference) was 0.9 (inactive) and 1 (inactive). Besides, the fold change is 1.04 (inactive) and 0.947 (inactive) in experiment [4] (setting [11]); 1.07 and 1.18 in [4] (setting [12]). Further, the cell count in experiment [4] (setting [13]) was 10900 and 10600; in experiment [4] (setting [14]), 10500 and 11200. In [9], the result was inactive. Moreover, the z-score in [10] is 0.82 (inactive) and 0.145 (inactive).

Take `CC1CNCCN1S(=O)(=O)c1cccc2cnccc12` (configuration not stated): the period change in [6] is 0.05 hour (inactive) and -0.065 hour (inactive). The survival in [2] is 216 (active). Also, the inhibition in [7] was -1% (inactive). In addition, the fluorescence ratio (interference) in experiment [8] is 0.9 (inactive). For the same compound, the fold change in experiment [4] (setting [11]) is 1.06 (inactive) and 1.03 (inactive); in experiment [4] (setting [12]), 1.18 and 0.538. The cell count was 11400 and 1600 in experiment [4] (setting [13]); 10700 and 1550 in [4] (setting [14]). In addition, the call in experiment [9] was inactive. Besides, the z-score in experiment [10] was -1.29 (inactive).
